Results taken from PubChem BioAssay (NCATS).
Results filed as inconclusive are left out. A call without a number means that no potency is given here. Calls of active or inactive are those of the source. The call rests on the fitted dose curve; in most records, active means well fitted inhibition curve with a large enough effect; inconclusive means small, poorly fitted or top-dose-only effect; inactive means no such curve, though single readings can be large or run the other way.

target: Retinaldehyde dehydrogenase 3 (Homo sapiens) (UniProt P47895); experiment: qHTS for Inhibitors of the Aldehyde Dehydrogenase Family (ALDH1A3) Confirmatory screens (AID 2061311); conditions: ALDH inhibition qHTS; series mostly up to 46 µM; further: nearly all actives have a fitted effect of over 60% in size
Potency means the concentration at half of the fitted maximal effect.

Structure (SMILES) | Potency
CCCOc1ccc(C(=O)Nc2ccc(NC(=O)c3cccc(Cl)c3)cc2)cc1 | inactive
Cc1cc(C)n2nc(SCC(=O)Nc3ccccc3C)nc2n1 | inactive
O=C(O)c1ccc(Cn2c(SCc3ccc(F)cc3)nc3ccncc32)cc1 | inactive
O=S(=O)(Nc1nc2ccccc2s1)c1ccc(NCc2ccc(Br)cc2O)cc1 | 14.2 µM (active)
CCC(=O)NC(C)c1cc(Cl)c2ccccc2c1O (configuration not stated) | 12.7 µM (active)
COc1ccccc1-c1cc2c(nc1OC)nc(CC1CC1)n2C | inactive
O=[S+]([O-])(c1ccccc1)c1nnn2c1nc(N1CCC(F)CC1)c1ccccc12 | inactive
COc1cccc(CNc2ccc(S(=O)(=O)Nc3ccc(N4CCNCC4)nc3)cc2)c1O | 15.9 µM (active)
Cc1ccc(N[S+](=O)([O-])c2cc3c(cc2N[C@@H](C)CO)NC(=O)CC3)cc1N[C@@H](C)CO | 14.2 µM (active)
CNC(=O)c1cccc(-c2ccc(C(C)(C)C#N)cc2)n1 | 8.91 µM (active)
COc1ccccc1-c1cnc2n[nH]c(-c3ccccc3C)c2n1 | inactive
CN(C(=O)c1cnc2n[nH]c(-c3ccccc3)c2n1)c1ccccc1 | inactive
CCOc1ccc(NC(=O)CN2CCN(c3ccc(Cl)cc3)CC2)cc1 | inactive
O=C(CSc1nc2c(cnn2-c2ccc(F)cc2)c(=O)[nH]1)Nc1ccc(Br)cc1 | inactive
CCOc1ccc(NC(=O)C(=O)NCCc2ccccc2)cc1 | inactive
COc1ccc(Cl)cc1NC(=O)c1cc2nc(-c3ccc(C)cc3)cc(C(F)(F)F)n2n1 | inactive
O=C(CSc1nc(-c2ccco2)nc2cc(=O)[nH]n12)Nc1ccccc1Cl | inactive
